VP16 counter = Gal4-VP16 reporter inhibition counter-screen; Drosophila S2 Gal4-VP16 UAS-luciferase, luminescence, 20 h; Potency, µM (top dose mostly 53.6 µM), most hits filed as inhibitors; hit rate 3.5% among 310,000; AID 2546;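 further: Gal4-VP16 expression switched on by copper sulfate through the metallothionein promoter; nearly all actives have a fitted effect of over 50% in size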
TGFb SMAD3 inh = TGF-b pathway inhibition; HepG2 CAGA-GFP TGF-b/SMAD3 reporter, GFP fluorescence, 18 h; TGF-beta stimulated, 500 pg/mL final; Potency, µM (series often up to 46.1 µM), hits mostly inhibitors; hit rate 1.2% among 410,000; AID 588855; further: nearly all actives have a fitted effect of over 65% in size
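HEPG2 CAGA-GFP, 1000 cells/well; 2 h settle, 37 C; cpd via pin tool; TGF-b 500 pg/mL final; 18 h, 37 C; GFP imaging ex488/em500-530; %Activity normalised to -TGF-b and +DMSO controls; CRC fit, curve class.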
ATXN viability = cell viability loss in ATXN counter-screen. Potency, µM (titrated, usually from 56.7 µM), usual class: cytotoxic. AID 651635. S2 cells (HEK-293 line with an ATXN2-luciferase reporter) viability, CellTiter-Fluor protease fluorescence, 24 h. hit rate 0.49% among 400,000; further: nearly all actives have a fitted effect of over 40% in size
HepG2 tox = kills HepG2 cells in TGF-b inhibitor counter-screen; HepG2 CAGA-GFP viability, ATP luminescence, 18 h; Potency, µM (titrated, usually from 46.1 µM), hits mostly cytotoxic; hit rate 0.76% among 410,000; AID 588856
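CellTiter-Glo luminescence gave cytotoxicity after 18 hours at 37 degrees C. The cells were HepG2 CAGA-GFP in 1% FBS DMEM, stimulated with 500 pg/mL TGF-beta after compound addition. %Activity was normalised to no-cell wells (complete cell-killing) and DMSO (no toxicity), and curves were fitted and classified.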
RORgamma inh = blocks mouse ROR gamma transcriptional activity; Potency, µM (highest dose often 53.6 µM), usual class: inhibitors; AID 2551; hit rate 5.4% among 310,000; Drosophila S2 Gal4-RORgamma UAS-luciferase reporter, 20 h; further: nearly all actives have a fitted effect of over 60% in size
Target sequence (P51450 whole entry, looked up, the tested form may be a part): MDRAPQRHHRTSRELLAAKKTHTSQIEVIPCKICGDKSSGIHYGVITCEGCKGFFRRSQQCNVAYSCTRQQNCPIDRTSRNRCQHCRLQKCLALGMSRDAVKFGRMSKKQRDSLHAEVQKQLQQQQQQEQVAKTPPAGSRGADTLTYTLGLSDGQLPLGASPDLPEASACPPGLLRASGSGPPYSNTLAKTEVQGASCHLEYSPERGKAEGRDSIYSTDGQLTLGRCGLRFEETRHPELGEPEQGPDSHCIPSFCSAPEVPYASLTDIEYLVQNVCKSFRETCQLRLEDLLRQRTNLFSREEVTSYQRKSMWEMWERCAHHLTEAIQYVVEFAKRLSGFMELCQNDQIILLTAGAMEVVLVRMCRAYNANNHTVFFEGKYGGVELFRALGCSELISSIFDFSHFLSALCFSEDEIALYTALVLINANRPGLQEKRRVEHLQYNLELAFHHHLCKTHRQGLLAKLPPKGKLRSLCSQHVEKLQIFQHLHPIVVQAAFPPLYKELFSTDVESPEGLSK
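Drosophila Schneider cells stably carrying a metallothionein-driven Gal4 DBD–ROR gamma fusion and a UAS-Photinus luciferase reporter were exposed to compound for 1 hr, then induced with copper sulfate (700 uM final) for 20 hr at ambient temperature before luminescence reading.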
ATXN2 expr inh = reduces ATXN2 reporter expression in HEK-293 cells; hit rate 0.72% among 360,000; Potency, µM (doses to about 57 µM), actives largely listed as inhibitors; HEK-293 ATXN2-luciferase reporter, luminescence, 24 h; further: nearly all actives have a fitted effect of over 55% in size
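qHTS (up to 57 uM final) was run with 24 h compound exposure of reporter cells at 37 °C. Each well was multiplexed: SteadyGlo luminescence measured ATXN2-luciferase expression after a fluorogenic Gly-Phe-AFC viability readout (25 uM final).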
Each line names hits and unclear results; the compound was inactive in the other large screens; ! = not confirmed by another sample. Only some compounds are listed: those with a hit (about 6.1% of all), similar ones and a draw of the others. The call rests on the fitted dose curve; in most records, active means well fitted curve in the direction sought with a large enough effect; inconclusive means small, poorly fitted or top-dose-only effect, or another doubt; inactive means no such curve, though single readings can be large; an effect the other way counts as inactive or inconclusive.

Cc1cccc(-n2c(=O)c3c(c4cc(C)ccc4n3C)n(CC(=O)N3CCCC3)c2=O)c1	none (no result: VP16 counter, RORgamma inh)
CCCOc1ccc(N)cc1N	VP16 counter inconclusive, TGFb SMAD3 inh inconclusive, RORgamma inh 4.47µM
Cc1ccc(C(C)NC(=S)NCc2ccc(F)cc2)cc1C (stereo not given)	VP16 counter 5.01µM, TGFb SMAD3 inh inconclusive, ATXN viability inconclusive, RORgamma inh 3.55µM, ATXN2 expr inh inconclusive
CCCN1CCCc2cc(CN(CCCN3CCOCC3)C(=O)Nc3ccc(Cl)c(Cl)c3)ccc21	TGFb SMAD3 inh inconclusive, ATXN viability 10µM (no result: VP16 counter, RORgamma inh)
Cc1cccc(OCCn2c(=S)[nH]c3ccccc32)c1	VP16 counter 1.6µM, RORgamma inh 1.3µM
Cc1nc(C)c(-c2csc(NCc3ccco3)n2)s1	none
C/C(=N/NC(=O)c1cc(-c2cccc([N+](=O)[O-])c2)n[nH]1)c1cccc(O)c1	none (no result: ATXN2 expr inh)
Cc1nc(-c2ccc(NC(=O)c3ccco3)cc2)cs1	VP16 counter 4.5µM, RORgamma inh 3.5µM, ATXN2 expr inh 4µM
CSc1ccccc1NC(=S)NC1CCCCC1	VP16 counter inconclusive, RORgamma inh 3.5µM
Cc1ccc(S(=O)(=O)N(C)C)cc1NC(=S)N1CCc2ccccc21	RORgamma inh 10µM
CCOc1ccc(NS(=O)(=O)c2ccc(C(=O)N(C)C)s2)cc1	TGFb SMAD3 inh inconclusive (no result: VP16 counter, RORgamma inh)
CC(C)(O)CC[C@@H](O)[C@](C)(O)[C@H]1CC[C@@]2(O)C3=CC(=O)[C@@H]4C[C@@H](O)[C@@H](O)C[C@]4(C)C3CC[C@]12C (stereo not given in full)	none
COC(=O)COc1ccc2oc(-c3ccc(OC)cc3)cc(=O)c2c1	none (no result: VP16 counter, TGFb SMAD3 inh, ATXN viability, RORgamma inh, ATXN2 expr inh)
O=S(=O)(N=Cc1c(O)ccc2ccccc12)c1cccs1	none (no result: VP16 counter, TGFb SMAD3 inh, ATXN viability, HepG2 tox, RORgamma inh)
O=C(Nc1nccs1)c1cc(-c2ccccn2)nc2c(Cl)cccc12	VP16 counter 6.3µM, ATXN viability inconclusive, RORgamma inh 5µM, ATXN2 expr inh inconclusive
O=C(CBr)c1ccc(Oc2ccc(C(=O)C[n+]3cccc(Br)c3)cc2)cc1	none (no result: VP16 counter, ATXN viability, RORgamma inh, ATXN2 expr inh)
Cc1ccc(OCCn2c(=S)[nH]c3ccccc32)c(C(C)C)c1	VP16 counter 4µM, TGFb SMAD3 inh 16µM, ATXN viability inconclusive, RORgamma inh 3.5µM
COC(=O)C(Cc1ccccc1)NC(=O)c1ccc(C)cc1 (stereo not given)	none (no result: ATXN2 expr inh)
Cc1ccccc1-c1cccc([C@@H]2C[C@H]3[C@H](CON3C)CN2Cc2ccccc2)c1	TGFb SMAD3 inh 14.1µM (no result: VP16 counter, RORgamma inh)
Cc1ccc(NCN2C(=O)C(=O)c3ccccc32)nc1	TGFb SMAD3 inh 6.31µM
Cc1cc(=O)oc2cc(OCCCC[n+]3ccccc3)ccc12	none
Cn1c(=S)[nH]c2ccccc21	VP16 counter inconclusive, RORgamma inh 13µM
CCN(CC(=O)Nc1sc2c(c1C#N)CCC(C)C2)Cc1nc2ccccc2c(=O)[nH]1 (stereo not given)	VP16 counter inconclusive, ATXN viability inconclusive, RORgamma inh 2.5µM
CCN1CN(Cc2ccco2)CNC1=S	none
Cn1cccc([N+](=O)[O-])c1=O	none (no result: VP16 counter, RORgamma inh, ATXN2 expr inh)
Cc1ccc(-c2nc(CN(CC3CCC3)CC3CCCO3)c(C)o2)s1 (stereo not given)	TGFb SMAD3 inh inconclusive, RORgamma inh 11µM
CN(C(=O)CSc1nc(C2CCCC2)nc2c1c(=O)n(C)c(=O)n2C)c1ccccc1	none (no result: VP16 counter, RORgamma inh)
O=C(Nc1ccc(F)cc1F)c1noc2c1CCc1ccccc1-2	none (no result: VP16 counter, RORgamma inh)
CNC(=O)c1ccc2nc(-c3ccco3)c(-c3ccco3)nc2c1	none (no result: VP16 counter, ATXN viability, RORgamma inh, ATXN2 expr inh)
CC(=O)N1CCc2cc(CNS(=O)(=O)c3ccc(Cl)s3)ccc21	none (no result: VP16 counter, ATXN viability, RORgamma inh, ATXN2 expr inh)
CC1C2CC(C/C2=N/NC(=O)c2cccs2)C1(C)C (stereo not given)	VP16 counter 2µM, RORgamma inh inconclusive
Cc1nnc(NC(=O)c2oc3c(ccc4ccccc43)c2C)s1	RORgamma inh 12.6µM
CC1=CC(C)(C)N2C(=O)C(=Nc3ccc(O)cc3)c3cccc1c32	VP16 counter inconclusive, TGFb SMAD3 inh 13µM, ATXN2 expr inh inconclusive (no result: ATXN viability)

High-throughput results (PubChem BioAssay)
